Most compounds without a hit are left out; they make up all but 12% or so of the library.
Pf growth 96h: P. falciparum growth inhibition at 96 hours; AID 504834; 320,000 compounds, 6.9% hits; P. falciparum luciferase reporter growth, 96 h; Potency, µM (titrated, usually from 28.7 µM), actives largely listed as inhibitors
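Two parasite generations (96 h, 37 C, 5% CO2) of compound exposure in infected erythrocytes (0.05% parasitemia, 2% hematocrit). Luciferase-reporter P. falciparum; decreased luminescence indicates inhibited growth, aimed at apicoplast-acting delayed death.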
SARS PLP yeast: inhibitors of SARS-CoV papain-like protease in yeast; S. cerevisiae expressing SARS-CoV PLpro, growth rescue; Potency, µM (series often up to 32.9 µM), most hits filed as activators; 330,000 compounds, 0.19% hits; calls by dose curve; also: nearly all actives have a fitted effect of over 55% in size
Pf growth 48h: inhibits P. falciparum growth in the first generation, 48 h; P. falciparum luciferase growth in erythrocytes, 48 h; 310,000 compounds, 5.9% hits; Potency, µM (doses to about 28.7 µM), usual class: inhibitors
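Here the parasites carry a stable luciferase gene and grow inside erythrocytes in Albumax-based RPMI medium with compound for one erythrocytic cycle. Activity is scored as loss of luminescent signal.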
AmpC detergent: blocks E. coli AmpC beta-lactamase in detergent assay. AmpC hydrolysis of nitrocefin, absorbance 480 nm, 0.01% Triton. Potency, µM (titrated, usually from 114 µM), hits mostly inhibitors. 370,000 compounds, 0.041% hits. AID 485294; also: nearly all actives have a fitted effect of over 25% in size
Target sequence (P00811 whole entry, looked up): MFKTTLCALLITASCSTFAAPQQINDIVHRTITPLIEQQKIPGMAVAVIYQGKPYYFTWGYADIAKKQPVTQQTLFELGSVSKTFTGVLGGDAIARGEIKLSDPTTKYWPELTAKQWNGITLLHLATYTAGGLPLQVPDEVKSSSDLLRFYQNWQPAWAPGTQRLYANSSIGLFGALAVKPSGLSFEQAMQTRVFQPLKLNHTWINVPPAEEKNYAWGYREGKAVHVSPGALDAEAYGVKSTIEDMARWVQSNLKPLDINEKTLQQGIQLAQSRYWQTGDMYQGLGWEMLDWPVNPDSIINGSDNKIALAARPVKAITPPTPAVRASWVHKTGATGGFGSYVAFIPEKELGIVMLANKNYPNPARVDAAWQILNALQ
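AmpC (5.3 nM in the dispensed reagent) in 20 mM phosphate pH 7.0 with 0.01% (detergent screen) or 0.0001% Triton X-100 was preincubated with compounds for 15 min at room temperature. Nitrocefin was then added from an 800 uM solution, and hydrolysis was followed at 480 nm.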
AmpC no deterg: inhibitors of E. coli AmpC beta-lactamase without detergent; Potency, µM (highest dose often 57.1 µM), most hits filed as inhibitors; P00811; 330,000 compounds, 0.52% hits; AmpC nitrocefin hydrolysis, absorbance 480 nm, 0.0001% Triton; also: nearly all actives have a fitted effect of over 20% in size
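20 mM phosphate pH 7.0 + 0.01% (detergent screen) or 0.0001% Triton X-100; 5.3 nM AmpC reagent; cpd preinc 15 min RT; nitrocefin (800 uM stock) to start; A480 q20 s × 4 min; Activity was normalised to no-enzyme and no-compound control wells.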
Sm TGR block: S. mansoni TGR enzyme inhibition. purified TGR, DTNB reduction, TNB absorbance 405 nm. Potency, µM (top dose mostly 114 µM), usual class: inhibitors. 360,000 compounds, 3% hits; also: nearly all actives have a fitted effect of over 60% in size
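TGR 20 nM + NADPH 100 uM (dispensed conc.), cpd preinc 15 min RT; start with NADPH (500 uM addition) then DTNB (15 mM addition). Kinetic TNB absorbance, 405 nm filter. Four-parameter Hill fit across titration.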
Each line names hits and unclear results; the compound was inactive in the other large screens; ! = not active in a repeat. Unless noted, calls follow the shape of the dose curve; as a rule, active = well fitted curve in the direction sought with a large enough effect; inconclusive = small, poorly fitted or top-dose-only effect, or another doubt; inactive = no such curve, though single readings can be large; an effect the other way counts as inactive or inconclusive.

CCCCN1C(=O)CN(CCc2ccccc2)C(=O)C1c1ccc(OC)cc1 (centres undefined)	Pf growth 96h 5.2µM, Pf growth 48h inconclusive
O=c1[nH]c(=O)n(Cc2ccccc2)c2nc(-c3ccc(Oc4ccc(F)cc4)c([N+](=O)[O-])c3)n(CCO)c12	Pf growth 96h inconclusive, Pf growth 48h 13.1µM
CN1CCN(NC(=O)c2cccc(C(F)(F)F)c2)CC1	none
O=C(CCSc1ccc(Cl)cc1)N1CCN(S(=O)(=O)c2ccccc2)CC1	Pf growth 48h inconclusive
CCOC(=O)/C(C#N)=C/c1cn(CCOc2ccccc2)c2ccccc12	Pf growth 96h 9.3µM
COc1ccc(C2=[N+](C)CCn3cccc32)c(OC)c1	Pf growth 96h 1µM, Pf growth 48h 2.1µM
Cn1c(=O)c2cc(S(=O)(=O)Nc3cccc(F)c3)ccc2n(C)c1=O	Pf growth 96h 14.7µM (no result: Pf growth 48h)
COC(=O)CNC(c1ccccc1)c1cc(Br)ccc1NC(=O)c1ccccc1 (centres undefined)	none (no result: Pf growth 96h, SARS PLP yeast, Pf growth 48h, AmpC no deterg)
O=C(/C=C/c1ccc(S(=O)(=O)NCc2ccco2)cc1)N1CCN(c2ccccc2)CC1	Pf growth 96h 3.7µM, Pf growth 48h inconclusive
CCOc1ccc2noc3c2c1C(=O)c1ccccc1-3	Sm TGR block inconclusive
C=CCN1C=CC(=C/C=C(/C#N)C(=O)OCC)C=C1	none
COc1ccc(C2C(=O)N(CCc3ccccc3)CC(=O)N2C2CCCCC2)cc1 (centres undefined)	Pf growth 96h 5.2µM (no result: Pf growth 48h)
COc1ccccc1NS(=O)(=O)c1cc(NC(=O)c2ccccc2F)ccc1N1CCOCC1	Pf growth 96h 9.28µM
O=[N+]([O-])c1ccc(C(O)CN2CCN(C/C=C/c3ccccc3)CC2)cc1 (centres undefined)	Pf growth 96h 4.1µM, Pf growth 48h 7.4µM, Sm TGR block inconclusive
COc1ccc(CN2CCc3ccccc3C2)c(OC)c1	none
CCCOP(=O)(OCCC)c1nc(-c2ccccc2)oc1NCc1ccccc1	Pf growth 96h 3.7µM, Pf growth 48h 5.86µM, AmpC detergent inconclusive
O=C(NCc1ccccn1)C1CCCN(S(=O)(=O)c2ccccc2)C1 (centres undefined)	AmpC detergent inconclusive (no result: Pf growth 96h)
COc1ccccc1NS(=O)(=O)c1cc(NC(=O)c2cccs2)ccc1N1CCOCC1	Pf growth 96h inconclusive, Pf growth 48h 9.28µM
CSc1cccc(NS(=O)(=O)c2ccc3c(c2)oc(=O)n3C)c1	Pf growth 96h 11.7µM (no result: Pf growth 48h)
COc1ccc(NS(=O)(=O)c2cc(NC(=O)c3cccs3)ccc2N2CCOCC2)cc1	Pf growth 96h inconclusive, Pf growth 48h inconclusive
CC(C)Cn1c(-c2cc([N+](=O)[O-])ccc2Cl)nc2c1c(=O)[nH]c(=O)n2Cc1ccccc1	Pf growth 96h 2.62µM, Pf growth 48h 5.22µM
Cc1ccccc1CC(=O)Nc1ccon1	none
CCc1ccc(C2CC(=O)c3c([nH]c(C(=O)OC4CCCCCC4)c3C)C2)cc1 (centres undefined)	none (no result: Pf growth 96h, SARS PLP yeast, Pf growth 48h, AmpC no deterg)
COc1ccc2oc(-c3ccc(C)c(NC(=O)c4ccc5c(c4)OCCO5)c3)nc2c1	none (no result: Pf growth 96h, SARS PLP yeast, Pf growth 48h, AmpC no deterg)
NC(=O)C1CCN(C(=O)/C=C/c2ccco2)CC1	Sm TGR block 7.9µM
O=C(/C=C/c1ccco1)NC(=S)Nc1ccc(N2CCCC2)cc1	Sm TGR block inconclusive
COCCn1c(-c2ccc(OC(F)(F)C(F)C(F)(F)F)cc2)nc2c1c(=O)[nH]c(=O)n2CC(C)C (centres undefined)	Pf growth 96h 6.57µM (no result: Pf growth 48h)
O=S(=O)(N/N=C/c1ccc(N2CCOCC2)cc1)c1ccccc1	Pf growth 96h inconclusive, Pf growth 48h inconclusive, Sm TGR block 35µM
O=C(Nc1ccccc1)C1C2CCCCC21 (centres undefined)	AmpC detergent inconclusive
O=C(CCl)Nc1cc(S(=O)(=O)N2CCOCC2)ccc1N1CCOCC1	none
C#CC1(O)C=CC2C3CCC4=CC(=O)CCC4C3CCC21CC (centres undefined)	Pf growth 96h 8.5µM, Pf growth 48h inconclusive
CCN1CCN(CCCNC(=O)CN2C(=O)c3cccnc3Oc3ccc(Cl)cc32)CC1	Pf growth 96h inconclusive
COc1ccc(NC(=O)Nc2cccc(NC(C)=O)c2)c(OC)c1	Pf growth 96h 12µM
O=C(N/N=C/C1=C(N2CCOCC2)C(=C\c2ccccc2)/CC1)Nc1ccccc1	none
O=C(/C=C/c1ccc(F)cc1)N1CCN(S(=O)(=O)/C=C/c2ccccc2)CC1	none
COc1ccccc1OCC(=O)Nc1ccc(S(=O)(=O)N2CCN(C)CC2)cc1	none
COc1ccccc1NS(=O)(=O)c1cc(NC(=O)c2ccccc2[N+](=O)[O-])ccc1N1CCOCC1	none (no result: Pf growth 96h, Pf growth 48h, AmpC detergent, Sm TGR block)
COP(=O)(OC)c1nc(-c2ccccc2)oc1NCc1ccccc1	Pf growth 96h inconclusive, SARS PLP yeast inconclusive, Pf growth 48h inconclusive
CCOCCCNC(=O)C(c1ccccc1)N(Cc1cccs1)C(=O)c1ccc(NC(C)=O)cc1 (centres undefined)	none (no result: Pf growth 96h, SARS PLP yeast, Pf growth 48h, AmpC no deterg)
O=C(NCCc1ccccn1)C1CCCN(S(=O)(=O)Cc2ccccc2)C1 (centres undefined)	Pf growth 96h 3.7µM (no result: Pf growth 48h)
CCn1c(=O)c2cc(C(=O)N(C)c3ccccc3F)sc2c2ccccc21	Pf growth 96h inconclusive, Pf growth 48h inconclusive
O=C(Cc1ccccc1)N1CCN(C/C=C/c2ccccc2)CC1	Pf growth 96h 3.3µM
NNC(=O)CNC(c1ccccc1)c1cc(Br)ccc1NC(=O)c1cccc(Cl)c1 (centres undefined)	Pf growth 96h inconclusive, Pf growth 48h 13.1µM
O=C(N/N=C/c1ccc(N2CCOCC2)cc1)c1ccc(O)cc1	Sm TGR block 45µM
Cc1cccc(NC(=O)C2C3CCCCC32)c1 (centres undefined)	Pf growth 96h 0.19µM, AmpC detergent inconclusive
O=C(CCN1CCOCC1)NCC(=O)Nc1ccc(Br)cc1C(=O)c1ccccc1	Pf growth 96h 13.1µM
CC(=O)c1ccc(S(=O)(=O)Nc2ccccc2C(=O)NC2CC2)cc1	AmpC detergent inconclusive
CC1CC(C)CN(CCCNC(=O)CN2C(=O)c3cccnc3Oc3ccc(Cl)cc32)C1 (centres undefined)	Pf growth 96h inconclusive, Pf growth 48h 10µM
Nc1ccccc1O	Pf growth 96h inconclusive, Pf growth 48h inconclusive, Sm TGR block inconclusive
O=C(Nc1cccc(NC(=O)C2CCCO2)c1)c1ccco1 (centres undefined)	none (no result: Sm TGR block)
CCOC(=O)c1cc(-c2ccccc2)n(CCC(=O)Nc2ccc(Cl)c(C(F)(F)F)c2)c1C	none (no result: Pf growth 96h, SARS PLP yeast, Pf growth 48h, AmpC no deterg)
Cc1c(CCOC(=O)c2ccccc2)sc[n+]1Cc1ccccc1	Pf growth 48h 5.2µM
COc1ccccc1C(=O)NCC(=O)n1nc(C)cc1C	Pf growth 96h 13µM, AmpC detergent inconclusive
Cc1nc(P(=O)(c2ccccc2)c2ccccc2)c(N2CCOCC2)o1	Pf growth 48h inconclusive
Cc1c(NC(=O)c2ccc(-c3ccc(F)cc3)o2)cccc1-c1nc2ncccc2o1	none (no result: Pf growth 96h, SARS PLP yeast, Pf growth 48h, AmpC no deterg)

Compound activity from PubChem BioAssay.
